From PubChem BioAssay

assay: A549 cell viability effects, profiling panel, calcein-AM fluorescence, 48 h, basal (AID 1162); settings: higher = more signal; further: test concentration not given here

SMILES	z-score
COC(=O)CC=C[C@@H](C)[C@@H](C=NOC[C@@H](C)[C@H](OCc1ccccc1)C(C)C)NS(=O)(=O)c1ccc(C)cc1	0.0174
COc1cccc([C@H]2Oc3ccc(OC)cc3C(=NO[C@@H](C)c3cc(-c4c(C)cc(C)cc4C)no3)[C@@H]2O)c1	-0.744
CCN1C(=O)[C@H]2[C@H]3[C@H](O)[C@H](O)CC(=NNC(=O)OCc4ccccc4)[C@H]3CC[C@H]2C1=O	-0.365
CC(=O)OC[C@H]1O[C@H](CCON=C(C)CCN2CCCc3nc(C)c(C)cc32)C=C[C@@H]1OC(C)=O	0.235
CCOC(=O)[C@H](Cc1ccccc1)NC(=O)CCC1CC(OC(=O)NCc2cccc3ccccc23)CC2(CCCC(COC(=O)NCCOc3ccccc3)O2)O1 (some centres undefined)	0.128
CC(CCN1CCCc2nc(C)c(C)cc21)=NOC[C@@H](O)COCc1ccco1	0.604
CC(CCC(=O)OC[C@H]1O[C@H](C#Cc2ccccc2)C=C[C@@H]1Oc1ccc(C)cc1)=NO[C@H](C)c1cn([C@@H]2COC[C@H]2O)nn1	1.28
C[C@H]1C=CCC(=O)OC[C@H](C)C(=O)N2CCC[C@H]2C(=O)OC1	-0.531
CC(=O)OC[C@H]1O[C@@H](ON=C2[C@H]3CCn4c(=O)n(-c5ccccc5)c(=O)n4[C@H]3[C@H](O)[C@@H]3O[C@H]23)[C@H](OC(C)=O)[C@@H](OC(C)=O)[C@@H]1OC(C)=O	-0.0311
C[C@@H](c1ccccc1)N1C(=O)[C@H]2[C@H]3[C@H](O)[C@H](O)CC(=NNC(=O)OCc4ccccc4)[C@@H]3CC[C@H]2C1=O	-0.18
CCOC(=O)CCN1C(=O)[C@H]2[C@H]3[C@H](O)[C@H](O)CC(=NNC(=O)OCC)[C@H]3CC[C@H]2C1=O	-1.19
O=C1[C@H]2[C@H]3[C@H](O)[C@H](O)CC(=NOC[C@@H](O)COCc4ccco4)[C@@H]3CC[C@H]2C(=O)N1C1CCCCC1	0.0095
CC(=O)OC[C@H]1O[C@H](CCON=C(C)C)C=C[C@@H]1OC(C)=O	0.191
COC(=O)[C@@H]1CC[C@H](C)[C@@H](c2ccc(C)cc2)N1C(=O)c1ccc(C=NOC[C@H]2O[C@H](c3ccccc3)C=C[C@@H]2Oc2ccc(OC)cc2)cc1	-0.798
C=C(C)C(=O)OC[C@H]1CN2[C@@H](CC[C@@H](C)[C@@H]2c2ccc(Br)cc2)C(=O)O1	0.824
CCOC(=O)[C@H](Cc1ccccc1)NC(=O)CCC1CC(OC(=O)NCc2cccc3ccccc23)CC2(CCCC(COC(=O)NCCc3ccccc3OC)O2)O1 (some centres undefined)	-0.111
CCOC(=O)[C@H](CC(C)C)NC(=O)CCC1CC(OC(=O)NCc2ccc3c(c2)OCO3)CC2(CCCC(COC(=O)NCCC(C)C)O2)O1 (some centres undefined)	0.0634
CC(C)CON=C1C[C@@H](O)[C@@H](O)[C@@H]2[C@@H]3C(=O)N(C(C)(C)C)C(=O)[C@@H]3CC[C@@H]12	-0.502
COc1ccc(O[C@H]2C=C[C@@H](c3ccccc3)O[C@@H]2COC(=O)CCC(C)=NOC[C@@H](O)COCc2ccco2)cc1	0.944
CC(C)(C)N1C(=O)[C@H]2[C@H]3[C@H](O)[C@H](O)CC(=NOC[C@@H](O)COCc4ccco4)[C@@H]3CC[C@H]2C1=O	-0.535
CC(CCN1CCCCc2nc(C)c(C)cc21)=NO[C@@H](C)c1cc(-c2c(C)cc(C)cc2C)no1	1.08
COC(=O)[C@H](C)NC(=O)CC=C[C@@H](C)[C@@H]1C=C[C@H](O)[C@@H](CO)O1	-0.244
CCN1C(=O)[C@H]2[C@H]3[C@H](O)[C@H](O)CC(=NOC[C@@H](O)COCc4ccco4)[C@H]3CC[C@H]2C1=O	-0.199
O=C1[C@H]2[C@H]3[C@H](O)[C@H](O)CC(=NOC[C@@H](O)COCc4ccco4)[C@@H]3CC[C@H]2C(=O)N1Cc1ccc2c(c1)OCO2	0.751
Cc1ccc(S(=O)(=O)N[C@@H]2COC(=O)CC=C[C@@H](C)[C@H](NS(=O)(=O)c3ccc(C)cc3)COC(=O)[C@H](C)NC(=O)CC=C[C@H]2C)cc1	0.697
COC(=O)CC=C1c2ccccc2[C@H](OC)[C@H]1C	0.16
CCN(CC)CC(O)CN1CCCCc2nc(C)c(C)cc21 (centres undefined)	-0.0127
CC(C)CON=C1C[C@@H](O)[C@@H](O)[C@@H]2[C@@H]3C(=O)N(Cc4ccccc4)C(=O)[C@@H]3CC[C@H]12	-0.216
COc1ccc(OC[C@H]2CN3[C@@H](CC[C@@H](C)[C@@H]3c3ccc(Br)cc3)C(=O)O2)cc1	-0.0668
